High-throughput results from PubChem.
Most compounds without a hit are left out; they make up all but 0.85% or so of the library.
MmCpn inh = inhibitors of Methanococcus maripaludis chaperonin TRiC (MmCpn) | purified Mm-Cpn ATPase, ADP Transcreener TR-FRET | 0.031% of 330,000 active | Potency, µM (doses to about 76.9 µM), most hits filed as inhibitors; further: nearly all actives have a fitted effect of over 80% in size
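Reaction buffer contained 30 mM Tris pH 7.4, 100 mM KCl, 5 mM MgCl2 and 1 mM DTT. Mm-CPN (25 nM final) hydrolysed 10 uM ATP over 30 min at 37°C; ADP was read by HTRF.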
GLS inh = glutaminase GLS (human) inhibition; AID 624170; Potency, µM (highest dose often 45.5 µM), most hits filed as inhibitors; 0.21% of 410,000 active; GLS enzymatic activity, qHTS titration; O94925
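Two-point fluorescence kinetic (t0, 30 min RT) for hKGA; glutamate detected via glutamate oxidase–HRP–Amplex Red. Substrate: 1 mM L-glutamine solution; buffer 45 mM KH2PO4, pH 8.2.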
CCT chaperon mod = modulators of cytosolic chaperonin (CCT/TRiC) activity; activity change, % (test concentration not listed), hits read low; 0.3% of 360,000 active; purified chaperonin ATPase assay, HTRF ADP detection, 30 min; in the data active means activity change below about -30%
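TRiC (40 or 20 nM final, by batch activity) in 30 mM Tris pH 7.4, 100 mM KCl, 5 mM MgCl2, 1 mM DTT was treated with compound at 76 uM single dose, then 10 uM ATP, 30 min at 37 °C. ADP was read by HTRF Transcreener.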
pAkt inh = inhibitors of Akt phosphorylation; Neuro2A IGF-stimulated pAkt S473 HTRF, 20 min; active compounds read low; activity change, % for hits at 50 µM; 0.32% of 360,000 active; in the data active means activity change below about -80%
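Neuro2A cells in DMEM with 0.5% FBS, overnight at 37 deg C, given compound at single 50 µM final, then IGF (6 nM final) for 20 min at 37 deg C. Lysed; phospho-Akt Ser473 by HTRF after 24 h, 665/615 ratio.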
mIDH1 inhibitor = human IDH1 R132H inhibition; IDH1-R132H enzyme, NADPH consumption, diaphorase/resazurin fluorescence; Potency, µM (series often up to 76.6 µM), usual class: inhibitors; 0.093% of 390,000 active; AID 602179; O75874; further: nearly all actives have a fitted effect of over 65% in size
Target sequence (O75874 whole entry R132H, stated change not applied): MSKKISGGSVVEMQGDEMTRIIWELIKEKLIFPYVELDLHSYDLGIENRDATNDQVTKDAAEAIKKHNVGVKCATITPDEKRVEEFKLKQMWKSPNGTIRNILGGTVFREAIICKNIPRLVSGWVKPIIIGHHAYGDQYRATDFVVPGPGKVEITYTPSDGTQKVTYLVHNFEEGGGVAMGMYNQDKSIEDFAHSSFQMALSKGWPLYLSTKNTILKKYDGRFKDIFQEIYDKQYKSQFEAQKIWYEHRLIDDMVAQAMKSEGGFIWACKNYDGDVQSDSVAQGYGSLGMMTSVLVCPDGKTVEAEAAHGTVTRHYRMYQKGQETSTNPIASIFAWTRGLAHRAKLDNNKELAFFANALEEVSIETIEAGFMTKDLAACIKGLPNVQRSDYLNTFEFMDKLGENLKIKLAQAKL
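IDH1-R132H (0.5 ug/mL) preincubated 30 min with compound, then NADPH (0.016 mM) and alpha-KG (2 mM) added; 80 min at RT, pH 7.5. Remaining NADPH coupled via diaphorase/resazurin to fluorescence (540/590 nm); concentration-response curves normalized to no-enzyme control.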
Glioma ERSR ind = ER stress response induction in glioma. U87-MG GRP78 promoter luciferase reporter, 16 h. Potency, µM, most hits filed as activators. 0.02% of 420,000 active; further: series mostly up to about 76 µM; nearly all actives have a fitted effect of over 35% in size
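Stably transfected U87-MG glioma cells carrying a GRP78-based luciferase sensor; 16 h compound incubation. Luminescence end-point read 10 min after Bright-Glo addition at room temperature.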
A number is an active result; – = inactive; ? = inconclusive; · = not tested or not shown; ! = not confirmed by another sample. Unless noted, the call rests on the fitted dose curve; in most records, active means well fitted curve in the direction sought with a large enough effect; inconclusive means small, poorly fitted or top-dose-only effect, or another doubt; inactive means no such curve, though single readings can be large; an effect the other way counts as inactive or inconclusive.

SMILES	MmCpn inh	GLS inh	CCT chaperon mod	pAkt inh	mIDH1 inhibitor	Glioma ERSR ind
COc1ccc(N(C(=O)c2ccco2)S(=O)(=O)c2ccc(F)cc2)cc1	–	–	–	–	–	–
O=S(=O)(NCC1OCCc2ccccc21)c1ccc(S(=O)(=O)N2CCOCC2)cc1 (configuration not stated)	–	–	-51.9	–	–	–
COc1cc(=O)n2c(c1C(=O)N(C)Cc1nonc1C)CCN(C(=O)c1ccc(C)c(C)c1)CC2	·	·	·	·	·	–
CC(C)(C)c1ccc(C(=O)N2CCC3(CC2)CC3C(=O)NCCc2ccccn2)cc1 (configuration not stated)	·	·	·	·	·	–
CCC(=O)N1CCN(c2ccccc2NC(=O)Cc2ccc(Cl)cc2)CC1	–	–	–	–	–	–
Brc1ccc(C2=Nc3cccc4cccc(c34)N2)o1	–	–	-43.5	–	–	–
Cc1ccc(NC(=O)c2cc(=O)c3ccccc3o2)c(C)c1	–	–	–	–	–	–
CCOc1ccc(N2CC(C(=O)NCCc3ccc(OC)c(OC)c3)CC2=O)cc1 (configuration not stated)	–	–	–	-106.7%	–	–
Cc1nn(C)cc1CNc1nc(C)c(-c2ccn(CC3COc4ccccc4O3)n2)s1 (configuration not stated)	·	·	·	·	·	–
CCC1(C2CCN(Cc3cccc(Cl)c3)CC2)NC(=O)N(CC2COc3ccccc3O2)C1=O (configuration not stated)	·	·	·	·	·	–
CCCCCCCCCCCCCCCC[n+]1ccc(C)c2ccccc21	·	·	·	·	·	–
C=CCOc1ccc(CNn2cn[nH]c2=S)cc1OCC	–	–	–	-82.0%	–	–
CCOc1ccc(N2CC(C(=O)NCC(=O)Nc3ccc(F)c(F)c3F)CC2=O)cc1 (configuration not stated)	–	–	-55.3	–	–	–
COc1ccccc1-c1ccnc(-n2ncc(C(=O)NC3CCCN(Cc4ccccc4)C3)c2C)n1 (configuration not stated)	·	·	·	·	·	–
COc1ccc(C2C(C(=O)OCC3CCCO3)=C(C)NC3=C2C(=O)CC(c2ccco2)C3)cc1O (configuration not stated)	–	–	–	-113.2%	–	–
O=C(NCc1ccccc1)c1cc(S(=O)(=O)N2CCOCC2)ccc1F	–	–	–	-114%	–	–
CSc1ccc(-c2ccc3c(c2)CC(CNC(=O)Cn2nc(C)nc2C)O3)cc1 (configuration not stated)	·	·	·	·	·	–
Cc1ccc(OCc2nnc(SCC(=O)Nc3ccc4c(c3)OCCO4)n2Cc2ccco2)cc1	–	–	–	-103.9%	–	–
COc1ccc(N(C(=O)c2ccccc2)S(=O)(=O)c2cccs2)cc1	–	?	–	–	–	31.6µM
Cc1ncc2c(c1CNC(=O)c1ccccc1F)CCN(C(=O)c1csc(-c3cccs3)n1)C2	·	·	·	·	·	–
OCCN1CCN(Cc2ccc3c(c2)CN(Cc2cc4ccccc4o2)CCO3)CC1	·	·	·	·	·	–
Nc1ccc(O)cc1	·	12.6µM	·	·	·	–
CCC(=O)Nc1cccc(-c2cn3ccsc3n2)c1	–	–	–	-104.7%	–	–
Cc1ccc(OCC(O)Cn2c(=N)n(CCN3CCCCC3)c3ccccc32)cc1 (configuration not stated)	–	–	–	-113%	–	–
Cc1ccc(NS(=O)(=O)c2ccc(/C=C/C(=O)O)cc2)cc1Cl	–	–	–	–	–	–
SMILES	MmCpn inh	GLS inh	CCT chaperon mod	pAkt inh	mIDH1 inhibitor	Glioma ERSR ind
Cc1nn(-c2ccccc2)c(C)c1CC(=O)NCC1Cc2cc(F)cc(-c3cccnc3)c2O1 (configuration not stated)	·	·	·	·	·	–
Cc1csc(SCC(=O)Nc2nc3ccccc3s2)n1	–	–	–	-114.8%	–	–
Oc1cc(-c2cccs2)cc2c1OCCN(Cc1cn[nH]c1-c1ccc(Cl)cc1)C2	·	·	·	·	·	–
CCn1nnc(NC(=O)c2cccnc2)n1	–	–	–	–	–	–
Cc1ccc(C(C(=O)NC2CCCC2)N(Cc2cccnc2)C(=O)c2snc(C(N)=O)c2N)o1 (configuration not stated)	–	–	–	-119%	–	–
CCOC(=O)C1C(=O)NC(SCC(=O)OC)=C(C#N)C1c1ccccc1OCC (configuration not stated)	·	–	–	·	–	–
CC1=NN(c2ccc(Cl)c(C(=O)O)c2)C(=O)C1	–	12.6µM	–	–	–	–
O=C(NCCc1ccccn1)c1cnn(-c2ncc3c(n2)-c2ccccc2CC3)c1C1CC1	·	·	·	·	·	–
CCOC(=O)CCc1c(C)nc2c(c(C)nn2-c2ccccc2)c1C	–	–	–	–	–	–
COc1cccc(C(=O)NC(C)c2nnc3n2CCN(CC=C(C)C)CC3)c1 (configuration not stated)	·	·	·	·	·	–
O=C1CCC(=O)N1CNc1ccc(Oc2ccccc2)cc1	·	–	-36.3	–	–	–
COc1ccc(OCC(=O)NNC(=O)c2cc3ccccc3o2)cc1	–	–	-66.7	–	–	–
NNC(=O)c1cc2c(ccc3ccccc32)o1	–	22.4µM	–	–	–	–
COc1ccc(-c2cc(C(=O)Nc3cc(OC)c(OC)c(OC)c3)no2)cc1	–	–	-34.0	–	–	–
C=NC(C(=O)NC1C(=O)N2C1SC(C)(C)C2C(=O)O)c1ccccc1 (configuration not stated)	·	28.2µM	·	·	·	–
N#Cc1ccccc1OCC(=O)NC(N)=O	–	–	–	-110.6%	–	–
CC(=O)Nc1ccc(N(C)C)cc1[N+](=O)[O-]	–	–	–	-109.3%	–	–
COc1ccccc1N1CCN(c2nc(CNC(=O)c3ccccc3F)nc3ccccc23)CC1	·	·	·	·	·	–
COc1ccc(Nc2ccccc2N)cc1	–	10µM	–	–	–	–
Cc1c(NC(=O)c2cc(-c3ccc(Cl)c(Cl)c3)on2)c(=O)n(-c2ccccc2)n1C	–	15.8µM!	–	–	–	–
CCOc1cc(CNc2ccc(O)cc2)cc(Cl)c1OCc1ccccc1	·	–	·	·	–	12.6µM
Cc1[nH]c2c(F)cccc2c1CC(=O)NCCN1Cc2ccccc2OC(C)C1 (configuration not stated)	·	·	·	·	·	–
Cc1c(C(=O)NCC2CCCN(C)C2)cnn1-c1ncc2c(n1)-c1ccccc1CCC2 (configuration not stated)	·	·	·	·	·	–
CCOC(=O)C1Nc2ccc(C(=O)O)cc2C2C=CCC12 (configuration not stated)	–	3.2µM	–	–	–	–
